In the library only some 1.3% were active in any assay of this set; here they are far more common.
LmPK inhibitor – qHTS Assay for Inhibitors of Leishmania Mexicana Pyruvate Kinase (LmPK) | Q27686 | purified LmPK, Kinase-Glo ATP luminescence, 1 h | Potency, µM (series often up to 57.5 µM), actives largely listed as inhibitors | hit rate 0.37% among 290,000 | AID 1721, 2009
Target sequence (Q27686 whole entry, looked up): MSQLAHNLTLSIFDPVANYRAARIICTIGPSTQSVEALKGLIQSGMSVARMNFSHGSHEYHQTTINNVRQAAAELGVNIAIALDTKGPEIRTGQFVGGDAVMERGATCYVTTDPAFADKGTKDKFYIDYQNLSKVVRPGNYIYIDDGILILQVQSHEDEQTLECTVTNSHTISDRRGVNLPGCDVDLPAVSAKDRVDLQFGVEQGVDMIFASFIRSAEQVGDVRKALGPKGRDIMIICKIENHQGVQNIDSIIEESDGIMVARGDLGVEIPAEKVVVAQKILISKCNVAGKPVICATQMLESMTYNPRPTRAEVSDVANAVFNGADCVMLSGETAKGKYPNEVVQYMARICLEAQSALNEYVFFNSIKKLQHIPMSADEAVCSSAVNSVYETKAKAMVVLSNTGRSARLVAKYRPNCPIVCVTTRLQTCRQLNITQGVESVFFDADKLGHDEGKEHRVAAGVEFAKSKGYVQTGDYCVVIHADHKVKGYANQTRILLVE
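qHTS format; LmPK 0.1 nM; substrates PEP 0.5 mM and ADP 0.1 mM. One-hour room-temperature incubation, then coupled luciferase luminescence; 0.5 nM enzyme wells mark activation.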
RE007 growth inh – qHTS Assay for Inhibitors of the HIV-1 protein Vpr; Potency, µM (series often up to 92.2 µM), most hits filed as inhibitors; hit rate 0.21% among 360,000; S. pombe RE007 Vpr strain, BacTiter-Glo ATP luminescence, 24 h; active = well fitted falling curve with a large enough effect; inconclusive = small, poorly fitted or top-dose-only effect; inactive = no such curve, though single readings can be large or run the other way; also: nearly all actives have a fitted effect of over 50% in size
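Fission yeast strain RE007, carrying one chromosomally integrated HIV-1 vpr copy, was seeded at OD 0.01 in PMG+AL medium with 23 nL pinned compound. After 24 h at 30 °C and 99% humidity, viability was read by BacTiter-Glo luminescence.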
VACV mCherry inh – qHTS for Stage-Specific Inhibitors of Vaccinia Orthopoxvirus: mCherry Reporter Primary qHTS | AID 720579, 2013 | Potency, µM (titrated, usually from 36.5 µM), hits mostly inhibitors | hit rate 0.63% among 310,000 | Vaccinia virus mCherry reporter infection, fluorescence; calls by dose curve; tested in A549 cells; also: nearly all actives have a fitted effect of over 35% in size
Vaccinia Venus – qHTS for Stage-Specific Inhibitors of Vaccinia Orthopoxvirus: Venus Reporter Primary qHTS; Vaccinia virus Venus reporter expression, fluorescence; Potency, µM (highest dose often 36.5 µM), usual class: inhibitors; hit rate 0.46% among 330,000; AID 720580, 2013; calls by dose curve; tested in A549 cells; also: nearly all actives have a fitted effect of over 30% in size
AMA1 RON2 block – qHTS for Inhibitors of AMA1-RON; Towards Development of Antimalarial Drug Lead: Primary Screen. Potency, µM (titrated, usually from 58.2 µM), most hits filed as inhibitors. Plasmodium falciparum AMA1 (3D7) - RON2 peptide interaction. AlphaScreen AMA1-biotinylated RON2 peptide binding. hit rate 0.2% among 360,000; also: nearly all actives have a fitted effect of over 45% in size
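AMA1 (3D7) with his tag at 25 nM final met compounds first, then biotinylated RON2 peptide at 25 nM; detection used donor plus acceptor beads, 10 µg/mL apiece, read by AlphaScreen after 30 min at room temperature.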
TbPYK inhibitor – qHTS of Trypanosoma Brucei Inhibitors; AID 624173, 2012; hit rate 0.12% among 410,000; Potency, µM (top dose mostly 76.8 µM), most hits filed as inhibitors; TbPYK enzyme, Kinase-Glo Plus ATP luminescence, 45 min; also: nearly all actives have a fitted effect of over 50% in size
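T. brucei PYK with substrate was exposed to pin-transferred compounds across a concentration series, then started with 130 uM ADP (final). After 45 min at room temperature, Kinase-Glo Plus luminescence was read, normalized and curve-fitted.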
Numbers stand for hits; - = inactive; ? = inconclusive; . = no result shown; [ ] = another dose, or the depositor's remark. Unless noted, calls follow the shape of the dose curve; as a rule, active = well fitted curve in the direction sought with a large enough effect; inconclusive = small, poorly fitted or top-dose-only effect, or another doubt; inactive = no such curve, though single readings can be large; an effect the other way counts as inactive or inconclusive.

SMILES	LmPK inhibitor	RE007 growth inh	VACV mCherry inh	Vaccinia Venus	AMA1 RON2 block	TbPYK inhibitor
COc1ccc(N2c3ccccc3CN(Cc3ccccc3)[C@@H](C)[C@H]2Cc2c(C)cccc2C)cc1	.	-	-	-	-	.
CCn1c(C(c2ccccc2)c2ccccc2)n[nH]c1=S	-	-	.	-	-	8.9µM
Cc1sc2nc(CN3CCN(c4ccc(O)cc4)CC3)[nH]c(=O)c2c1C	14µM	-	.	.	-	-
COc1ccc(OC)c(-c2c3c([nH]c(=S)c2C#N)CCCC3)c1	-	-	-	-	-	?
COc1ccc(OC)c(C(=O)N(Cc2cc3cccc(C)c3nc2N2CCC(O)CC2)C2CC2)c1	.	.	-	-	.	.
O=C(C[n+]1c(Cl)ccc2ccccc21)c1ccc2ccccc2c1	.	.	-	-	.	.
COCCCNc1ncnc2sc(C(=O)N3CCCCC3)c(C)c12	.	.	-	-	.	.
Cn1c(SCC(=O)N2c3ccccc3Sc3ccccc32)nc2ccccc21	-	-	-	-	-	-
COc1ccc(CN2CCOc3ccc(CN4CCC(Oc5cccnc5)CC4)cc3C2)cc1C	.	.	-	-	.	.
O=C(N/N=C/c1ccccc1)c1ccc(N2CCOCC2)c([N+](=O)[O-])c1	-	-	-	-	-	-
C=CCn1c(SCC(N)=O)nc2ccccc2c1=O	.	.	-	-	.	.
Nc1ccc(Br)c2cccnc12	-	-	-	-	-	-
Cc1ccc2oc(C(=O)N(Cc3ccc(N(C)C)cc3)C3CCS(=O)(=O)C3)c(C)c2c1 (centres undefined)	-	-	-	-	28µM	-
CC1NC(=O)NC1CCCCCC(=O)NCCc1ccccc1 (centres undefined)	-	-	-	-	1.5µM	-
O=C(NN=C1CCCC1)c1n[nH]c2c1CCCC2	28µM	-	.	.	-	-
Cn1cnnc1Sc1ccc(CN2CCOc3ccc(C4=Cc5ccccc5CC4)cc3C2)o1	.	.	-	-	.	.
NC(Cc1cc(O)c(O)cc1O)C(=O)O (centres undefined)	.	.	-	-	.	.
Brc1ccc(-c2noc(C3CCCCC3)n2)cc1	-	-	-	-	-	-
CCCc1c(C(=O)N/N=C(\C)c2ccccc2O)nnn1-c1nonc1N	.	-	?	-	-	-
O=c1[nH]cc(C#Cc2ccccc2)c2ncncc12	.	.	-	-	.	.
Cc1ccc(NC2=CC(=O)C(=O)c3ccccc32)cc1	-	?	.	.	-	-
Cc1ccc(C(=O)Nc2cccc(-c3nc(CNC(=O)c4ccc5ccccc5n4)c(C)o3)c2)s1	.	.	-	-	.	.
S=c1[nH]nc(CCc2ccccc2)n1Cc1ccccc1	8.9µM	-	-	-	-	4µM
Cc1cccc(CNC(=O)c2cnn(-c3nccc(-c4cccs4)n3)c2C2CC2)n1	.	.	-	-	.	.
O=C1N=c2ccccc2=C1c1sc(=O)[nH]c1O	10µM	-	.	.	-	?
SMILES	LmPK inhibitor	RE007 growth inh	VACV mCherry inh	Vaccinia Venus	AMA1 RON2 block	TbPYK inhibitor
CN(C)CCNC(=O)c1ccc(Sc2ccc(Br)cc2)c([N+](=O)[O-])c1	-	-	10µM	?	-	-
O=[N+]([O-])c1ccc(N/N=C2\CC3CC=CC23)c([N+](=O)[O-])c1 (centres undefined)	-	-	-	-	14µM	-
CC(=NNC(=S)N1CC2CCC(CC2)C1)c1cccc(C)n1	.	?	4µM	?	-	-
CCOC(=O)C(=Cc1ccc(Br)cc1)C(=O)OCC	-	?	?	14µM	-	-
Cc1ccsc1/C=N\NC(=O)c1n[nH]c2c1CCC2	10µM	-	?	?	-[11.6 µM]	-
CCOC(=O)/C(=C\c1cccnc1)C(=O)c1cc(C(C)=O)c(Nc2ccccc2)s1	-	-	12.6µM	11.2µM	-	?
Cc1cc(C)c2c(=N)c3ccccc3n(CCCCCCCCn3c4ccccc4c(=N)c4c(C)cc(C)nc43)c2n1	.	-	10µM	10µM	?	-
COc1ccc(-n2c(-c3ccco3)n[nH]c2=S)cc1	?	-	.	.	-	?
O=C1c2cccc3cccc(c23)C(=O)C1(O)O	.	-	-	-	-	7.1µM
COc1ccc(/C(C#N)=C/c2ccccn2)cc1	8.9µM	.	-	-	-	-
O=C1N[C@@H](Cc2ccccc2)COC(=O)[C@@H](Cc2ccc(F)cc2)CC/C=C/C[C@@H]1CC(=O)N(CCO)Cc1ccccc1	.	-	10µM	?	-	-
NCCc1cc(O)c(O)cc1O	.	-[18.4 µM]	-	-	0.79µM	?
COC(=O)C1=C(C)N(Cc2ccccc2)C(=NCc2ccccc2)N[C@H]1c1cccc(F)c1	-	-	?	?	-	-
O=C(C[C@@H]1C/C=C/CC[C@H](Cc2ccc(F)cc2)C(=O)OC[C@@H](Cc2ccccc2)NC1=O)N[C@H](CO)Cc1ccccc1	.	-	10µM	14µM	-	-
O=C(Cn1ccccc1=S)c1ccc(Cl)c(Cl)c1	.	-	-	-	-	-
On1ccccc1=S	.	4.5µM	-	-	-	?
Cn1cc(Cl)c(-c2n[nH]c(=S)n2C2CCCCC2)n1	20µM	-	-	-	-	7.1µM
N=c1ccn2c(n1)O[C@H]1[C@@H](CO)[C@H](O)O[C@H]12	.	-[18.4 µM]	0.45µM	?	-	-
CCCCCn1c(=N)n(CC(O)COc2cccc(C)c2)c2ccccc21 (centres undefined)	.	.	10µM	10µM	.	-
CC(=O)NCCNc1nc2cc(-c3ccccc3C)sc2c(=O)n1C	.	-	-	-	-	-
COc1ccc(N2c3ccccc3CN(Cc3ccccc3)[C@@H](C)[C@H]2Cc2cccnc2)cc1	.	-	-	?	14µM	-
Nc1ccc(N=Nc2ccc(N)cc2)cc1	-	-	.	.	-	-
N#Cc1c(-c2ccco2)c2c([nH]c1=S)CCCC2	-	-	.	-	-	18µM
c1ccc(-c2noc(-c3ccncc3)n2)nc1	13µM	?	-	-	-	?
C=CCn1c(C(c2ccccc2)c2ccccc2)n[nH]c1=S	-	-	-	-	-	?
Cc1ccccc1-c1cc2nc(NCc3ccccc3)n(C)c(=O)c2s1	.	-	-	-	-	-
O=[N+]([O-])c1ccc(N/N=C2\CC3CC=CC23)cc1 (centres undefined)	-	-	.	.	-	-
